Measurements as given in the supplement of paper PMC13380429.

These molecules were tested on Vero E6 infected with SARS-CoV-2 (assay: inhibition of SARS-CoV-2 cytopathic effect; higher = more antiviral protection, active = above 15). Conditions: 1 nM; 48 h.
In the case of `O=C(Nc1cccnc1)c1cc(-c2ccnc(F)c2)ccc1OCc1ccccc1`, the “inhibition of SARS-CoV-2 cytopathic effect” value (from here on “inhibition”) is reported as 2.42% (inactive). `COc1ccccc1C(=O)Nc1cccc(NC(=O)c2cccc(C)c2)c1` was tested, and the “inhibition” value was 1.89% (inactive). With `CCC1(CC)C(=O)C=CNC1=O` [pyrithyldione] the “inhibition” value was 1.54% (inactive). In the case of `c1ccc(CCCCN2CCC(c3ccccc3)CC2)cc1`, the “inhibition” value is reported as -1.33% (inactive). With `O=c1oc2ccccc2c(O)c1Cc1c(O)c2ccccc2oc1=O` [dicoumarol] the “inhibition” value was 0.87% (inactive). For `CC(C)NCC(O)COc1cccc2[nH]c3ccccc3c12` (stereo not given) [carazolol], the “inhibition” value was 1.76% (inactive). With `CCN(c1ccccc1)c1cc(=NC)n(C)c(C)n1` the “inhibition” value was -6.18% (inactive). With `CC(C)(O)[C@@H]1[C@H]2OC(=O)[C@@H]1[C@]1(O)C[C@H]3O[C@]34C(=O)O[C@H]2[C@]14C` [picrotin] the “inhibition” value was -0.34% (inactive). `COc1ccc(-c2ccc3c(N4CCOCC4)nc(N4C[C@@H](C)O[C@@H](C)C4)nc3n2)cc1CO` was tested, and the “inhibition” value was 1.75% (inactive). For `O=c1[nH]cnc2c1ncn2[C@H]1CC[C@@H](CO)O1` [didanosine], the “inhibition” value was 0.07% (inactive). With `CC(C)(C)CC(C)(C)c1ccc(O)c(Cc2ccc(Cl)cc2Cl)c1` [clofoctol] the “inhibition” value was 3.11% (inactive). For `O=C(CNC(=O)c1cccc(C(F)(F)F)c1)N[C@@H]1CCN(Cc2ccc(Cl)cc2)C1` [teijin-compound-1], the “inhibition” value was -1.08% (inactive). With `O=C1c2cc(Cl)ccc2OC2CCON12` (stereo not given) [seclazone] the “inhibition” value was -0.24% (inactive). `Nc1ncnc2c1ncn2[C@H]1CC[C@@H](CO)O1` [dideoxyadenosine] was tested, and the “inhibition” value was 2.15% (inactive). In the case of `Cc1cc(NC(=O)C2=C(O)c3ccccc3S(=O)(=O)N2C)no1` [isoxicam], the “inhibition” value is reported as -3.86% (inactive). For `CCCCCCOc1nsnc1C1=CCCN(C)C1` [xanomeline], the “inhibition” value was 0.86% (inactive). For `COc1cc2c(cc1O)CC[C@@H]1[C@@H]2CC[C@]2(C)[C@@H](O)CC[C@@H]12` [2-methoxyestradiol], the “inhibition” value was -3.17% (inactive). With `Nc1ncnc2c1c(-c1cnc3[nH]ccc3c1)nn2C1CCCC1` the “inhibition” value was -1.07% (inactive). With `O=C(O)c1cn(C2CC2)c2cc(N3CCNCC3)c(F)cc2c1=O` [ciprofloxacin] the “inhibition” value was -2.01% (inactive). In the case of `FCc1ccc(OCCOc2ccc(Cl)cc2Cl)c(Cl)n1`, the “inhibition” value is reported as 2.16% (inactive). In the case of `CC/C=C(\C(=O)N[C@@H]1C(=O)N2C(C(=O)OCOC(=O)C(C)(C)C)=C(COC(N)=O)CS[C@H]12)c1csc(N)n1` [cefcapene-pivoxil], the “inhibition” value is reported as -0.85% (inactive). In the case of `Nc1nc(=O)c2sc(=O)n([C@@H]3O[C@H](CO)[C@@H](O)[C@H]3O)c2[nH]1`, the “inhibition” value is reported as 2.96% (inactive). In the case of `COC(=O)/C=C/C(=O)OCCN1C(=O)CCC1=O` [diroximel-fumarate], the “inhibition” value is reported as -3.18% (inactive). `O=C(O)c1cc2ccccc2s1` was tested, and the “inhibition” value was -0.94% (inactive). With `CC(C)Oc1ccc(-c2nn([C@@H](C)c3oc4ccc(F)cc4c(=O)c3-c3cccc(F)c3)c3ncnc(N)c23)cc1F` the “inhibition” value was 1.54% (inactive). In the case of `CC(C)CNc1ccnc(NCc2csc(-c3ccccc3)n2)n1`, the “inhibition” value is reported as 0.06% (inactive). `CCCCCCCC/C=C\CCCCCCCC(=O)N[C@@H](CO)Cc1ccc(O)cc1` was tested, and the “inhibition” value was 0.56% (inactive). In the case of `CS(=O)(=O)c1ccc(C2=C(c3ccccc3)C(=O)OC2)cc1` [rofecoxib], the “inhibition” value is reported as 1.64% (inactive). For `CC(C)(C)c1ccc(C(O)CCCN2CCC(C(O)(c3ccccc3)c3ccccc3)CC2)cc1` (stereo not given) [terfenadine], the “inhibition” value was 1.94% (inactive). For `CCOC(=O)[C@H](C)C[C@@H](Cc1ccc(-c2ccccc2)cc1)NC(=O)CCC(=O)O` [sacubitril], the “inhibition” value was -3.45% (inactive). For `CC(C)N(CCC(=O)c1ccc2ccccc2c1)Cc1ccccc1`, the “inhibition” value was 0.32% (inactive). In the case of `O=C(O)CCCO`, the “inhibition” value is reported as 1.65% (inactive). With `C[C@]12Cc3c[nH]nc3C[C@@H]1CC[C@@H]1[C@@H]2CC[C@@]2(C)[C@H]1CC[C@]2(C)O` [stanozolol] the “inhibition” value was -3.58% (inactive). For `O=C(Nc1ccccc1)OCC(CN1CCCCC1)OC(=O)Nc1ccccc1` (stereo not given) [diperodon], the “inhibition” value was 0.17% (inactive). In the case of `Cc1c2oc3c(C)ccc(C(=O)N[C@@H]4C(=O)N[C@H](C(C)C)C(=O)N5CCC[C@H]5C(=O)N(C)CC(=O)N(C)[C@@H](C(C)C)C(=O)O[C@@H]4C)c3nc-2c(C(=O)N[C@@H]2C(=O)N[C@H](C(C)C)C(=O)N3CCC[C@H]3C(=O)N(C)CC(=O)N(C)[C@@H](C(C)C)C(=O)O[C@@H]2C)c(N)c1=O` [dactinomycin], the “inhibition” value is reported as -0.42% (inactive). With `COc1nc(N)nc2c1ncn2[C@@H]1O[C@H](CO)[C@@H](O)[C@@H]1O` [nelarabine] the “inhibition” value was -1.29% (inactive). In the case of `CC1=C(/C=C/C(C)=C/C=C/C(C)=C/C=O)C(C)(C)CCC1` [retinaldehyde], the “inhibition” value is reported as -0.27% (inactive). `Nc1ccc(S(=O)(=O)NC(=O)c2ccccc2)cc1` [sulfabenzamide] was tested, and the “inhibition” value was -2.34% (inactive). In the case of `c1coc(-c2nnc3sc(C4CCCCC4)nn23)c1` [cardionogen-1], the “inhibition” value is reported as -0.83% (inactive). `Cc1ccc(C[N+](C)(C)C)o1` [5-methylfurmethiodide] was tested, and the “inhibition” value was -1.33% (inactive).
